Assay outcomes as filed in PubChem BioAssay.
FLuc inh: Firefly luciferase inhibition profiling of diverse chemical library using quantitative high-throughput screening. Luciferin 4-monooxygenase (Photinus pyralis), P08659. actives 2.5% (n = 76,000). Potency, µM (doses to about 115 µM), usual class: inhibitors. AID 1347043, 2019. purified P. pyralis luciferase, luminescence, biochemical; note: nearly all actives have a fitted effect of over 65% in size
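Cell-free enzyme assay, 10nM P. pyralis luciferase, luciferin and ATP each at 10uM. Inhibition profiled over a 6-point titration, read as luminescence.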
HEK293 tox: Cytotoxic Profiling in HEK 293 Cell Line of Diverse Libraries Using Quantitative High-Throughput Screening. HEK 293 viability, ATP luminescence (CellTiter-Glo), 48-72 h. actives 6.6% (n = 94,000). Potency, µM (top dose mostly 115 µM), hits mostly inhibitors; note: nearly all actives have a fitted effect of over 60% in size
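Viability of HEK 293 cells, plated at 250 cells/well, was judged by cellular ATP after compound treatment for 48 or 72 hr. Luminescence was imaged 10 min after CellTiter-Glo addition at room temperature.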
NPR1 antag: Natriuretic polypeptide receptor (hNpr1) antagonism - Primary qHTS; actives 1.6% (n = 76,000); Atrial natriuretic peptide receptor 1 (Homo sapiens), P16066; Potency, µM (titrated, usually from 46.3 µM), actives largely listed as inhibitors; HEK293 hNpr1 GloSensor cGMP, ANP-stimulated luminescence; calls by dose curve; note: nearly all actives have a fitted effect of over 60% in size
Target sequence (P16066 whole entry, looked up): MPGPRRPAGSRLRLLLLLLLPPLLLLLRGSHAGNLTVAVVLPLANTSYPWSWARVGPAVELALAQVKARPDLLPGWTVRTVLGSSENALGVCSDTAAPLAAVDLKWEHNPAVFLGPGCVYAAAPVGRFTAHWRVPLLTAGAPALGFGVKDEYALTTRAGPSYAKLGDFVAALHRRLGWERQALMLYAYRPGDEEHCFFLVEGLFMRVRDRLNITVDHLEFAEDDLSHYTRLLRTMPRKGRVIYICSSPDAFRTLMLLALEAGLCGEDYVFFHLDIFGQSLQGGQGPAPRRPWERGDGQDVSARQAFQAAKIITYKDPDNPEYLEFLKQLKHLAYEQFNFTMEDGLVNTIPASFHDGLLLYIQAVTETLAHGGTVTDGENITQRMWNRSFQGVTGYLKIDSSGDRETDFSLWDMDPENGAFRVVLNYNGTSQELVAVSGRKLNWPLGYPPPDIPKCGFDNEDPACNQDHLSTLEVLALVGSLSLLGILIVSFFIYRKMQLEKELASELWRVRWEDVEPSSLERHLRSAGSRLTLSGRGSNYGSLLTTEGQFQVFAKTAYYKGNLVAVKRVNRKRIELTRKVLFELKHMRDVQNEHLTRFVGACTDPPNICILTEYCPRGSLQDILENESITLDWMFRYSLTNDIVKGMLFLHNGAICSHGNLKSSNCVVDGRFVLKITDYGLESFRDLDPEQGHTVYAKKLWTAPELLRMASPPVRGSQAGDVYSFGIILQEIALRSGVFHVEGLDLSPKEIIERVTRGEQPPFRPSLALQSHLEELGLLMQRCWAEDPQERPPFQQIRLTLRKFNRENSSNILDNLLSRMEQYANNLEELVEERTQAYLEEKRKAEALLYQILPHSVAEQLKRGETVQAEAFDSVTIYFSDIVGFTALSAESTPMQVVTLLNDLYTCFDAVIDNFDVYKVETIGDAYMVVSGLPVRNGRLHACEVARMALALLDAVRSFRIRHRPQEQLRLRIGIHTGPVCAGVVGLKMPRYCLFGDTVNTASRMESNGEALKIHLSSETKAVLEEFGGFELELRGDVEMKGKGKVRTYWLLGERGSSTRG
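Compound pre-incubated 30 min at room temperature on GloSensor-loaded HEK293 cells stably carrying hNpr1 and the pGS-40F cGMP biosensor. Stimulation uses hNppA at 0.1 nM final; luminescence is taken at baseline and 20 min post-agonist.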
NIH3T3 tox: Cytotoxic Profiling in NIH 3T3 Cell Line of Diverse Libraries Using Quantitative High-Throughput Screening. NIH 3T3 viability, CellTiter-Glo ATP luminescence, 48-72 h. Potency, µM (top dose mostly 96.7 µM), actives largely listed as inhibitors. AID 1345082, 2018. actives 4.3% (n = 94,000); note: nearly all actives have a fitted effect of over 55% in size
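Cytotoxicity was measured by CellTiter-Glo ATP luminescence after 48 or 72 h compound exposure at 37 °C. Mouse NIH 3T3 fibroblasts were seeded at 400 cells/well and dosed by 23 nL pin transfer.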
Numbers stand for hits. Sampled rows, rich in hits. Any-hit rate of the full collection: about 11%. Unless noted, calls come from the whole dose curve; as a rule, active = well fitted curve in the direction sought with a large enough effect; inconclusive = small, poorly fitted or top-dose-only effect, or another doubt; inactive = no such curve, though single readings can be large; an effect the other way counts as inactive or inconclusive.

How did CC1CCC2(CC1)NC(=O)N(CC(=O)Nc1cccc(F)c1)C2=O (centres undefined) do in these assays?
FLuc inh: inactive; HEK293 tox: inactive; NPR1 antag: inactive; NIH3T3 tox: inactive

Results for CCS(=O)(=O)N(C1CC1)C1CCOC2(CCN(C(=O)c3ccc(OC)cc3)CC2)C1 (centres undefined) ?
FLuc inh: inactive; HEK293 tox: inactive; NPR1 antag: inactive; NIH3T3 tox: inactive

What do the screens show for `CN1C(=O)C(CC(=O)N2CCCCC2)=C2CCCCC21` (centres undefined)?
FLuc inh: inactive; HEK293 tox: inactive; NPR1 antag: inactive; NIH3T3 tox: inactive

What do the screens show for `O=C(c1ccnc(-c2nnc3ccc(Nc4ccccc4)nn23)c1)N1CCCCC1`?
FLuc inh: inactive; HEK293 tox: inconclusive; NPR1 antag: inactive; NIH3T3 tox: inconclusive

How did COc1ccc(Cl)cc1-c1ccc2c(c1)C(=O)N1CCN(C(=O)CO)C[C@@H]1C(=O)N2 do in these assays?
FLuc inh: inactive; HEK293 tox: inconclusive; NPR1 antag: inactive; NIH3T3 tox: inactive

How did NCc1cccc(-c2cc(C(F)(F)F)ccc2Cl)c1 do in these assays?
HEK293 tox: 71µM; NIH3T3 tox: inconclusive

Results for COc1cccc(CCC(=O)N2CCCN(c3cc(-c4ccc(Cl)cc4)[nH]n3)CC2)c1 ?
FLuc inh: inactive; HEK293 tox: inconclusive; NPR1 antag: inconclusive; NIH3T3 tox: 35.5µM

Results for CN(Cc1cccc(C(F)(F)F)c1)C(=O)Cc1cccc(Cl)c1 ?
FLuc inh: inconclusive; HEK293 tox: inconclusive; NPR1 antag: inactive; NIH3T3 tox: inactive

Results for Cc1ccc(C(=O)N[C@H]2C[C@@H](c3nc(-c4ccc(C)cc4)no3)N(C)C2)cc1 ?
FLuc inh: inactive; HEK293 tox: inactive; NPR1 antag: inactive; NIH3T3 tox: inactive

What do the screens show for `COc1cccc(CC(=O)N2CCC(Cn3c(C)cnc3C3CCC3)CC2)c1`?
FLuc inh: inactive; HEK293 tox: inactive; NPR1 antag: inactive; NIH3T3 tox: inactive

What do the screens show for `Cc1ccsc1C(=O)Nc1ccc2c(N3CCCCC3)ncnc2c1`?
FLuc inh: inconclusive; HEK293 tox: inconclusive; NPR1 antag: inactive; NIH3T3 tox: 35µM

What do the screens show for `CN(C)c1cccc(C(=O)NC2CCCN(c3cc(-c4ccc(F)cc4)[nH]n3)C2)c1` (centres undefined)?
FLuc inh: 15.8µM; HEK293 tox: inconclusive; NPR1 antag: inactive; NIH3T3 tox: inconclusive

Results for CCNC(=O)c1n[nH]c2c1CN(C(=O)c1cccc(Br)c1)CC2 ?
FLuc inh: inactive; HEK293 tox: inactive; NPR1 antag: inactive; NIH3T3 tox: inactive

How did COc1ccc(N2C(=O)CSC23CCN(C(=O)Nc2ccc(F)cc2F)CC3)cc1 do in these assays?
FLuc inh: inactive; HEK293 tox: inactive; NPR1 antag: inactive; NIH3T3 tox: inconclusive

What do the screens show for `COc1ccccc1CCC(=O)N1[C@@H]2CC[C@H]1CC(NC(=O)c1ccc(F)cc1)C2` (some centres undefined)?
FLuc inh: inactive; HEK293 tox: inactive; NPR1 antag: inactive; NIH3T3 tox: inactive

Results for Cc1nn(-c2ccccc2)c2c1C(C1CC1)N(CC1CN(C(=O)C3CC3)C1)C2=O (centres undefined) ?
HEK293 tox: inconclusive; NIH3T3 tox: 10µM

How did Cc1ccc(C2Cn3nnc(-c4noc(C5CCCCC5)n4)c3CO2)cc1 (centres undefined) do in these assays?
FLuc inh: inactive; HEK293 tox: inactive; NPR1 antag: inactive; NIH3T3 tox: inactive

What do the screens show for `CN1[C@@H](CCC(=O)NCc2ccccc2)CNC(=O)[C@@H]2[C@H]1CCN2C1CCOCC1`?
FLuc inh: inactive; HEK293 tox: inactive; NPR1 antag: inactive; NIH3T3 tox: inactive

How did Cc1oc(C(O)c2ccccc2)nc1C(=O)NCc1ccco1 (centres undefined) do in these assays?
FLuc inh: inactive; HEK293 tox: inconclusive; NPR1 antag: inactive; NIH3T3 tox: inconclusive

What do the screens show for `COc1cc(-c2cc3c(nc2-c2ccccc2)nc(C(=O)NC2CCN(C)CC2)n3C)ccn1`?
FLuc inh: inactive; HEK293 tox: inconclusive; NPR1 antag: inactive; NIH3T3 tox: inconclusive

How did COc1cccc(Cl)c1-c1nccc2c(=O)cc(N(C)C)oc12 do in these assays?
FLuc inh: inactive; HEK293 tox: inconclusive; NPR1 antag: inactive; NIH3T3 tox: 50µM

What do the screens show for `COC[C@]1(O)CCN(S(=O)(=O)c2cccc(C(=O)O)c2)CC1(C)C`?
FLuc inh: inactive; HEK293 tox: inactive; NPR1 antag: inactive; NIH3T3 tox: inactive

Results for COc1cc(OCc2ccccc2)ccc1CN1CC[C@@]2(O)CCNC[C@H]2C1 ?
FLuc inh: inactive; HEK293 tox: 22µM; NPR1 antag: inactive; NIH3T3 tox: 20µM

What do the screens show for `O=C1c2c(nc(COc3ccccc3)n2Cc2ccccc2)NCCN1CCOc1ccccc1`?
FLuc inh: inactive; HEK293 tox: 32µM; NPR1 antag: inactive; NIH3T3 tox: inconclusive

What do the screens show for `CN(C)c1ccc(C(=O)NC2CCN(c3cc(-c4ccccc4)[nH]n3)C2)cc1` (centres undefined)?
FLuc inh: inactive; HEK293 tox: inconclusive; NPR1 antag: inactive; NIH3T3 tox: inconclusive

Results for O=C(O)C(c1cccc2c1OCC2)N1CCCN(c2ncccn2)CC1 (centres undefined) ?
FLuc inh: inactive; HEK293 tox: inactive; NPR1 antag: inactive; NIH3T3 tox: inactive

What do the screens show for `COc1ccc(S(=O)(=O)N2CCN(C(=O)c3csc(C)n3)CC2)cc1`?
FLuc inh: inactive; HEK293 tox: inactive; NPR1 antag: inactive; NIH3T3 tox: inactive

What do the screens show for `O=C(NCCOc1ccccc1)c1nc2c(o1)CCN(Cc1cccc(F)c1)CC2`?
FLuc inh: inactive; HEK293 tox: inconclusive; NPR1 antag: inconclusive; NIH3T3 tox: inconclusive

How did Cc1nn(-c2ccccc2)c2c1C(C)N(CC1CN(Cc3ccc(C(F)(F)F)cc3)C1)C2=O (centres undefined) do in these assays?
HEK293 tox: 32µM; NIH3T3 tox: 40µM

How did O=C(NCCn1ccn2nc(-c3ccc(F)cc3)cc2c1=O)c1n[nH]c2c1CCCC2 do in these assays?
FLuc inh: 0.4µM; HEK293 tox: inconclusive; NPR1 antag: inconclusive; NIH3T3 tox: inconclusive

Results for Oc1ccc(-c2nc(C3CC3)nc3c2CCN(Cc2ccccc2C(F)(F)F)CC3)cc1 ?
FLuc inh: inactive; HEK293 tox: 32µM; NPR1 antag: inactive; NIH3T3 tox: 32µM

How did COCC(=O)Nc1cc(C(=O)N2CCc3cc(OC)c(OC)cc3C2)c2c(c1)nc(C1CCC1)n2C do in these assays?
FLuc inh: inactive; HEK293 tox: inactive; NPR1 antag: inactive; NIH3T3 tox: inactive

How did Cc1noc([C@@H]2CN(C(=O)CC(C)(C)C)C[C@H]2CO)n1 do in these assays?
FLuc inh: inactive; HEK293 tox: inactive; NPR1 antag: inactive; NIH3T3 tox: inactive

How did FC(F)(F)c1ccc(N2C3CCC2CN(Cc2cccc(-c4cccs4)c2)C3)cc1 do in these assays?
HEK293 tox: inactive; NIH3T3 tox: inconclusive
